Results from PubChem BioAssay (NCI).
Compounds without any hit were thinned out: in the full panel of roughly 79,000, 15% have a hit. Cut-off read from the data, not from the text of the source: active = growth inhibition above about 70%; inactive = the rest.

Assays:
[1] = NCI Yeast Anticancer Drug Screen. Data for the rad50 strain (AID 155);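 note: 0% = growth of vehicle-only cultures of the same strain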; details: S. cerevisiae rad50 strain growth inhibition; at 50.0 µM; hits give high values
How it was run: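 DNA repair mutant yeast, compound exposure, growth read-out; inhibition is taken relative to vehicle.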

[2] = NCI Yeast Anticancer Drug Screen. Data for the mec2-1 strain (AID 157); details: S. cerevisiae mec2-1 strain, at 50.0 µM, hits give high values
How it was run: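 mec2-1 yeast strain, carrying an alteration in DNA damage repair or cell cycle control, was exposed to compounds; growth inhibition was measured relative to vehicle-treated controls.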

[3] = NCI Yeast Anticancer Drug Screen. Data for the sgs1 mgt1 strain (AID 161);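 note: 0% = growth of cultures given vehicle only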; details: S. cerevisiae sgs1 mgt1 strain, at 50.0 µM, hits give high values
How it was run: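 Growth of a repair-deficient yeast mutant was monitored after compound treatment and expressed as inhibition relative to vehicle-treated cultures.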

[4] = NCI Yeast Anticancer Drug Screen. Data for the cln2 rad14 strain (AID 165);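 note: 0% = growth equal to vehicle treated cultures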; details: S. cerevisiae cln2 rad14 strain, at 50.0 µM, hits give high values
How it was run: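 Yeast carrying cln2 and rad14 alterations (cell cycle control and DNA damage repair) were exposed to compounds. Growth inhibition was measured against vehicle-treated controls.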

[5] = NCI Yeast Anticancer Drug Screen. Data for the bub3 strain (AID 167); details: S. cerevisiae bub3 mutant strain, at 50.0 µM, hits give high values
How it was run: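 In this screen, a yeast mutant lacking normal mitotic checkpoint function is challenged with compound. Relative growth versus vehicle gives the inhibition value.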

[6] = NCI Yeast Anticancer Drug Screen. Data for the mlh1 rad18 strain (AID 175); details: S. cerevisiae mlh1 rad18 strain growth inhibition; at 50.0 µM; hits give high values
How it was run: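 Growth inhibition of the yeast strain was measured after compound exposure and expressed relative to vehicle-treated controls. The strain carries defined defects in DNA damage repair.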

Measured: growth inhibition

CCc1ccc(CC)c(OC)c1
inactive: [1] 16.6% | [2] -1.8% | [3] 0.4% | [4] -27.2% | [5] -11.1% | [6] 18.7%

C(#Cc1c2ccccc2c(C#Cc2ccccc2)c2c(-c3ccccc3)cccc12)c1ccccc1
inactive: [1] -11.1% | [2] 13.1% | [3] -3.5% | [4] 4.05% | [5] 45.6% | [6] 24.5%

CCCCN=CC(Cl)(Cl)C(=O)OCC
inactive: [1] -13.2% | [2] -21.6% | [3] -8.35% | [4] 4.05% | [5] -10.9% | [6] -19.7%

COc1ccc(NC(=O)Nc2cccc(Cl)c2C)c(OC)c1
inactive: [1] -0.9% | [2] 9.3% | [3] 32.8% | [4] -3.15% | [5] 9.85% | [6] 5.6%

O=c1[nH]cc(CCOCc2ccccc2)c(=O)[nH]1
inactive: [1] -4.3% | [2] -8.15% | [3] 0.3% | [4] 34.2% | [5] -10.4% | [6] -17%

CCS(=O)(=O)c1ccc(NC(=O)OC2CCCCCC2)cc1
inactive: [1] -2.65% | [2] -2.25% | [3] 25.8% | [4] -1.25% | [5] 12.3% | [6] 7.8%

O=C(O)c1ccc[n+](Cc2ccccc2)c1
inactive: [1] 4.9% | [2] 12.6% | [3] -5.15% | [4] -8.2% | [5] -5.95% | [6] 2.15%

O=[N+]([O-])c1ccc(/C([O-])=C(\C(=S)Nc2ccccc2Cl)[n+]2ccccc2)cc1
inactive: [1] -7.5% | [2] 0.1% | [3] -6.95% | [4] -14.4% | [5] 2.35% | [6] 11.2%

Cc1nc2cc(Nc3ccccc3C(=O)O)ccc2s1
inactive: [1] -43.3% | [2] -36.6% | [3] -50.6% | [4] -0.7% | [5] -22.2% | [6] -25.9%

O=C(O)Cc1ccccc1Cl
inactive: [1] 24.4% | [2] 32.1% | [3] 6.55% | [4] -23.9% | [5] 14.8% | [6] 17.9%

COc1ccc(Oc2nc(=O)n3ccccc3n2)cc1
inactive: [1] -13.4% | [2] 0.65% | [3] -14.6% | [4] -12.6% | [5] 9.45% | [6] -20.7%

CCOC(=O)C(=O)Nc1cccc(NC(=O)C(=O)OCC)n1
inactive: [1] 2.5% | [2] -21.6% | [3] -19.1% | [4] 4.4% | [5] -13.8% | [6] -6.05%

COc1ccc(-n2c(=O)c(N=Nc3ccccc3Cl)c(O)n(-c3ccccc3OC)c2=S)cc1
inactive: [1] 22.4% | [2] 4.65% | [3] 33.2% | [4] -33.1% | [5] 2.2% | [6] 3.2%

CCCCCC(=O)OCC(COC(=O)CCCCC)OC(=O)CCCCC
inactive: [1] -2.65% | [2] 23.1% | [3] -5.05% | [4] 12.6% | [5] 10.9% | [6] 20.6%

CC(=O)c1cccc(NC(=O)C(=O)C(C(=O)c2ccccc2F)C2OC(=O)c3ccccc32)c1 (stereo unspecified)
inactive: [1] 9.2% | [2] -7.2% | [3] -5.45% | [4] 3.7% | [5] -6.2% | [6] -4.05%

O=C(N/N=C1\C(=O)N(c2nccs2)C(=O)C(=O)C1c1nc2ccccc2s1)c1ccccc1O (stereo unspecified)
inactive: [1] 23.1% | [2] 16.9% | [3] 20.4% | [4] 30.1% | [5] 4.5% | [6] 34.1%

O=C1CCC(c2ccccc2)(c2ccccc2)CC1
inactive: [1] 31.8% | [2] -24.6% | [3] -16.1% | [4] -15.5% | [5] 0.15% | [6] 17.5%

COC(=O)C1(CC(=O)c2ccc(F)cc2)NC(=S)NC(=O)C1C#N (stereo unspecified)
inactive: [1] 14.6% | [2] 2% | [3] -8.3% | [4] -13.1% | [5] -34% | [6] -1.7%

O=C(CNc1c(Cl)cccc1Cl)NC1C=Cc2ccc(S(=O)(=O)Nc3c(Cl)cccc3Cl)cc2C1=O (stereo unspecified)
inactive: [1] 36.2% | [2] 12.9% | [3] 49% | [4] 5.35% | [5] 19% | [6] 22%

Cc1cc2oc(=O)cc(C(=O)O)c2c(=O)o1
inactive: [1] -15.8% | [2] -9.55% | [3] -13.2% | [4] -17.6% | [5] -8.85% | [6] -16.1%

COc1ccc(C(=O)C[C@H]2CCC[C@@H](CC(=O)c3ccc(OC)cc3)N2C)cc1
inactive: [1] 14.4% | [2] 5.05% | [3] 5.05% | [4] 12% | [5] 0.25% | [6] 8.1%
